# From PubChem BioAssay (NCATS)
# Inconclusive results are not listed. Active and inactive are the calls of the source. The call rests on the fitted dose curve; in most records, active means well fitted curve in the direction sought with a large enough effect; inconclusive means small, poorly fitted or top-dose-only effect, or another doubt; inactive means no such curve, though single readings can be large; an effect the other way counts as inactive or inconclusive.
# Experiments:
# [1] = test system: OV90; assay: Primary qHTS to identify gynecologic anti-cancer compounds using libraries of approved drugs and bioactive compounds (AID 1345084); conditions: Gynecologic cancer cell panel viability, ATPlite luminescence, 48 h; series mostly up to 57.5 µM; further: nearly all actives have a fitted effect of over 55% in size
# Method in brief: (§1)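 Cells, 1,000 per well, were allowed to settle for 16 h at 37 C before compound addition. Five concentrations were tested for 48 h, and viability was read by ATPlite luminescence after 15 min at room temperature.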
# [2] = test system: PA-1; assay: as above; conditions: Gynecologic cancer cell panel viability, ATPlite luminescence, 48 h; series mostly up to 57.5 µM
# Method in brief: as §1
# [3] = test system: Tov-21-G; assay: as above; conditions: Gynecologic cancer cell panel viability, ATPlite luminescence, 48 h; series mostly up to 57.5 µM
# Method in brief: as §1
# [4] = test system: Tov112D; assay: as above; conditions: Gynecologic cancer cell panel viability, ATPlite luminescence, 48 h; series mostly up to 57.5 µM
# Method in brief: as §1
# [5] = test system: astro; assay: Drug repurposing screens with cells derived from glioblastoma tumor samples (AID 1345199); conditions: viability, ATP luminescence, 48 h; series mostly up to 45.9 µM; further: nearly all actives have a fitted effect of over 40% in size; on activity, negative = cell killing: on the % scale 0 is the no-effect control and ±100 the full control effect
# Method in brief: (§2)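 Four patient lines of CD133+ GBM neurospheres were screened at several concentrations; hits were retested in those lines plus three slower-growing GBM lines, using 48-hour treatment and ATP-based viability.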
# [6] = test system: Hek293T; assay: Primary qHTS to identify gynecologic anti-cancer compounds using libraries of approved drugs and bioactive compounds (AID 1345084); conditions: Gynecologic cancer cell panel viability, ATPlite luminescence, 48 h, control line for the selectivity index; series mostly up to 57.5 µM; further: nearly all actives have a fitted effect of over 55% in size
# Method in brief: as §1
# [7] = test system: JEG-3; assay: as above; conditions: Gynecologic cancer cell panel viability, ATPlite luminescence, 48 h; series mostly up to 57.5 µM
# Method in brief: as §1
# [8] = test system: SKOV3; assay: as above; conditions: Gynecologic cancer cell panel viability, ATPlite luminescence, 48 h; series mostly up to 57.5 µM
# Method in brief: as §1
# [9] = qHTS assay to identify inhibitors of the type 1 interferon - major histocompatibility complex class I in skeletal muscle: Counter screen cell viability and HiBit confirmation (AID 1347412); conditions: iHSKM muscle cells + IFN-b, HiBiT or CellTiter-Glo, 24 h; Potency: HiBiT; Viability, at 45.9 µM (top of the series); further: nearly all actives have a fitted effect of over 60% in size
# Method in brief: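 Luminescence read-out: Nano-Glo HiBiT lytic signal from C-terminally HiBiT-tagged HLA-B in CRISPR-edited human myoblasts, plus CellTiter Glo ATP as viability counter screen. IFN-beta 4.0 ng/ml; 24 hrs treatment at 37 C, 5% CO2.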
# [10] = Drug repurposing screens with cells derived from glioblastoma tumor samples (AID 1345199); conditions: GBM patient neurospheres viability, ATP luminescence, 48 h; for Potency: tumour line A; on activity, negative = cell killing: on the % scale 0 is the no-effect control and ±100 the full control effect; on all read-outs here: nearly all actives have a fitted effect of over 40% in size
# Method in brief: as §2
# [11] = at 45.9 µM (top of the series), tumour line B
# [12] = at 45.9 µM (top of the series), tumour line D
# [13] = at 46.1 µM (top of the series), tumour line C
# Potency means the concentration at half of the fitted maximal effect.
compound,measurement,setting,value
NC(N)=NN=C(/C=C/c1ccc([N+](=O)[O-])o1)/C=C/c1ccc([N+](=O)[O-])o1,Potency,[1],15.8 µM (active)
same,Potency,[2],7.08 µM (active)
same,Potency,[3],12.6 µM (active)
same,Potency,[4],17.8 µM (active)
same,Potency,[5],22.4 µM (active)
Oc1c(Cl)cc(Cl)c(Cl)c1Cc1c(O)c(Cl)cc(Cl)c1Cl,Potency,[6],8.91 µM (active)
same,Potency,[1],10 µM (active)
same,Potency,[2],11.2 µM (active)
same,Potency,[3],inactive
same,Potency,[5],4.47 µM (active)
CN1CCC[C@@H]1CCO[C@](C)(c1ccccc1)c1ccc(Cl)cc1,Potency,[7],20 µM (active)
same,Potency,[1],11.2 µM (active)
same,Potency,[8],22.4 µM (active)
Cc1ccc2c(Br)cc(Br)c(O)c2n1,Potency,[2],10 µM (active)
same,Potency,[8],15.8 µM (active)
same,Potency,[3],17.8 µM (active)
CCCCCCCCCCCCOCCOCCOCCOCCOCCOCCOCCOCCOCCO,Potency,[7],inactive
same,Potency,[1],28.2 µM (active)
same,Potency,[3],inactive
same,Potency,[4],inactive
same,Potency,[5],3.16 µM (active)
CN1CCN(CCC(=O)N2c3ccccc3Sc3ccc(C(F)(F)F)cc32)CC1,Potency,[1],15.8 µM (active)
same,Potency,[5],inactive
C[C@H]1O[C@@H](O[C@H]2CC[C@@]3(C)[C@H](CC[C@@H]4[C@@H]3C[C@@H](O)[C@]3(C)[C@@H](C5=CC(=O)OC5)CC[C@]43O)C2)C[C@H](O)[C@@H]1O[C@H]1C[C@H](O)[C@H](O[C@H]2C[C@H](O)[C@H](O[C@@H]3O[C@H](CO)[C@@H](O)[C@H](O)[C@H]3O)[C@@H](C)O2)[C@@H](C)O1,Potency,[6],0.355 µM (active)
same,Potency,[1],1.58 µM (active)
same,Potency,[2],0.316 µM (active)
same,Potency,[8],0.282 µM (active)
same,Potency,[3],0.316 µM (active)
same,Potency,[4],0.316 µM (active)
same,Potency,[5],0.316 µM (active)
same,Potency,[9],0.198 µM (active)
Cc1cc(CC(=O)O)c(C)n1-c1ccc(Cl)cc1,Potency,[7],inactive
same,Potency,[1],inactive
same,Potency,[2],inactive
same,Potency,[8],inactive
same,Potency,[3],inactive
same,Potency,[4],inactive
same,"activity, negative = cell killing",[10]; [11],-14.5% (inactive)
same,"activity, negative = cell killing",[10]; [12],3.83% (inactive)
same,Potency,[10],25.1 µM (active)
same,Potency,[5],inactive
CCN1/C(=C/C=C/c2sc3ccccc3[n+]2CC)Sc2ccccc21,Potency,[6],2 µM (active)
same,Potency,[1],2.24 µM (active)
same,Potency,[2],1.41 µM (active)
same,Potency,[8],0.126 µM (active)
same,Potency,[3],0.891 µM (active)
same,Potency,[4],3.16 µM (active)
same,Potency,[5],11.2 µM (active)
O=c1[nH]c(=O)n([C@H]2C[C@H](O)[C@@H](CO)O2)cc1F,Potency,[6],inactive
same,Potency,[1],7.94 µM (active)
same,Potency,[8],7.94 µM (active)
same,Potency,[4],1 µM (active)
same,"activity, negative = cell killing",[10]; [13],-17.1% (inactive)
same,Potency,[10],0.891 µM (active)
CCN(CC)CCNc1ccc(CO)c2sc3ccccc3c(=O)c12,Potency,[6],35.5 µM (active)
same,Potency,[1],35.5 µM (active)
same,Potency,[2],28.2 µM (active)
O=C(Nc1ncc([N+](=O)[O-])s1)c1cccs1,Potency,[7],inactive
same,Potency,[1],20 µM (active)
same,Potency,[8],inactive
same,Potency,[5],15.8 µM (active)
Cc1ccc(O)c([C@H](CCN(C(C)C)C(C)C)c2ccccc2)c1,Potency,[6],inactive
same,Potency,[2],inactive
same,Potency,[8],inactive
same,Potency,[3],inactive
same,Potency,[4],inactive
same,"activity, negative = cell killing",[10]; [11],-18% (inactive)
same,"activity, negative = cell killing",[10]; [13],-1.49% (inactive)
same,Potency,[10],3.98 µM (active)
same,Potency,[5],inactive
O=C(CCCN1CC=C(n2c(=O)[nH]c3ccccc32)CC1)c1ccc(F)cc1,Potency,[6],inactive
same,Potency,[7],inactive
same,Potency,[3],inactive
same,Potency,[4],inactive
same,"activity, negative = cell killing",[10]; [11],-17.1% (inactive)
same,"activity, negative = cell killing",[10]; [12],-15% (inactive)
same,"activity, negative = cell killing",[10]; [13],-24.6% (inactive)
same,Potency,[10],10 µM (active)
same,Potency,[5],inactive
